Source: PubChem (National Center for Advancing Translational Sciences (NCATS))
PTHR1 ag: PTHR1 (human) receptor agonism | HEK293 GP2 PTHR1 cells, GloSensor cAMP luminescence, 1 h | Potency, µM (titrated, usually from 115 µM), for inactives: at the highest dose activation, most hits filed as activators | actives 0.075% (n = 410,000); also: potency is read from the fitted curve at half-maximal effect; nearly all actives have a fitted effect of over 55% in size
Target sequence (Q03431 whole entry, looked up): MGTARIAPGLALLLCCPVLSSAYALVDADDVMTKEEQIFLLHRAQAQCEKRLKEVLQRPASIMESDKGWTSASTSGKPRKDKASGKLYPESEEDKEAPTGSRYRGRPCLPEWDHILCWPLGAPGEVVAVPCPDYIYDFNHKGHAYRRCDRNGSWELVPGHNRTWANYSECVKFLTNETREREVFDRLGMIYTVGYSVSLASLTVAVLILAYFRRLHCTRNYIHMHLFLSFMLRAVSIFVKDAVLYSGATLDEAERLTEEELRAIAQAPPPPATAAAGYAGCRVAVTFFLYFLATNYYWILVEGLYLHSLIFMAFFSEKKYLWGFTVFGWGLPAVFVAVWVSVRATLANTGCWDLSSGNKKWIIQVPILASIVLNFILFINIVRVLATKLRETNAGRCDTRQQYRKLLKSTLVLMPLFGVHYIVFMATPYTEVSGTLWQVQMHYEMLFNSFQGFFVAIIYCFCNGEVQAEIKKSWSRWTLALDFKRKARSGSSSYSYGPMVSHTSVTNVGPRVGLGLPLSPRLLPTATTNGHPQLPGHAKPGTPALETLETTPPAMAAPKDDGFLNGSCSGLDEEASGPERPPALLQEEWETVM
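HEK-293-derived GP2 cells expressing PTHR1 and a GloSensor cAMP reporter, 3,000/well, plated overnight, given luciferin plus IBMX (each 0.5 mM as added) for 1 h at 37 °C, then compound for 1 h at 37 °C. Luminescence was read after 15 min at room temperature.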
TRHR PAM: allosterically enhances the human TRH receptor; enhancement, % at 2 µM; TRHR cells, fluo-8 calcium fluorescence, EC20 TRH enhancement; actives 0.66% (n = 360,000); in the data active = enhancement above about 30%; also: 0% is about no effect
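Enhancer read-out: after compound pinning and an initial kinetic agonist-mode read, an EC20 of TRH (10 nM final) was injected and fluo-8 calcium signal (Ex 480/Em 530) followed at 1 s/cycle for 100 cycles in TRHR-expressing cells.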
GLP1R inv ag: inverse agonists of human GLP-1 receptor. P43220. HEK293 GLP-1R CRE-luciferase, luminescence, 24 h; GLP-1R form is constitutively active. Potency, µM (titrated, usually from 38.3 µM), without a hit: at the top dose activity change, negative = inhibition, hits mostly inhibitors. actives 1.6% (n = 410,000). AID 624417; also: potency is read from the fitted curve at half-maximal effect; % is scaled to controls: 0 for no effect and ±100 for the full control effect; nearly all actives have a fitted effect of over 55% in size
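Inverse agonists were sought by their lowering of basal cAMP reporter luciferase output in HEK293 cells stably carrying constitutively active human GLP-1R, after 24 h compound treatment.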
TRHR agonist: activates the human TRH receptor | P34981 | TRHR cells, calcium flux fluo-8, FDSS agonist mode | activation, % at 2 µM | actives 0.18% (n = 360,000) | AID 493084; in the data active = activation above about 30%; also: 0% is about no effect
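TRHR-expressing cells, plated overnight in medium with 10% serum, were loaded with fluo-8 calcium dye at room temperature. After a 10 s baseline, library compound was pin-added and calcium release was recorded kinetically (ex 480/em 530) as agonist response.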
GLP-1R agonist: activates the human GLP-1 receptor; Potency, µM (highest dose often 45.6 µM), for inactives: at the top dose activation, most hits filed as activators; AID 624172; HEK293 GLP-1R CRE-luciferase, luminescence, 4-6 h; cells express a hypersensitive GLP-1R form; P43220; actives 0.007% (n = 380,000); also: potency is read from the fitted curve at half-maximal effect; % of control where 0% means no effect
GLP1R cytotox: cytotoxicity in counter-screen for GLP-1R inverse agonists | HEK293 cAMP-luciferase reporter cells, luminescence, 24 h | Potency, µM (highest dose often 38.3 µM), for inactives: at the highest dose activity change, negative = inhibition, usual class: inhibitors | actives 0.13% (n = 410,000) | AID 624418;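 also: loss of luciferase light is scored as toxicity; potency is read from the fitted curve at half-maximal effect; % is scaled to controls: 0 for no effect and ±100 for the full control effect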
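A 23 nL compound transfer followed 12 hours of cell culture at 37 deg C; exposure then lasted 24 hr. Luciferase assay detection reagent was dispensed and plates read for luminescence after a 12 min room-temperature wait.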
An asterisk follows results filed as active; i = inactive; ? = inconclusive; nt = not tested or not shown; [ ] = another dose, or the depositor's remark. Sampled rows, rich in hits. Any-hit rate of the full collection: about 2.4%. Unless noted, calls follow the shape of the dose curve; as a rule, active = well fitted curve in the direction sought with a large enough effect; inconclusive = small, poorly fitted or top-dose-only effect, or another doubt; inactive = no such curve, though single readings can be large; an effect the other way counts as inactive or inconclusive.

SMILES	PTHR1 ag	TRHR PAM	GLP1R inv ag	TRHR agonist	GLP-1R agonist	GLP1R cytotox
Cc1nc2sccn2c(=O)c1S(=O)(=O)NCC1CCN(Cc2ccc(Cl)cc2)CC1	-8%	nt	10µM*	nt	13%	-2%
O=C(COc1ccc(Br)cc1)NCCN1CCCC1	9%	30*	-30%	0	-1%	6%
COc1ccc(CNCCc2ccc(Cl)cc2)cc1OCc1ccccc1	-30%	21	?	0	3%	?
O=C(O)c1cc2c(=O)c3ccccc3oc2nc1C(F)(F)F	11%	-1	2%	0	-2%	10%
COc1ccc(-c2onc(C)c2C)cc1S(=O)(=O)NCC1CCN(Cc2ccccc2F)CC1	i	0	-20%	0	nt	-3%
C/C=C\C(=O)Nc1cccc(C2=NOC3(C2)C[C@@H](C(N)=O)N(C(=O)CC(c2ccccc2)c2ccccc2)C3)c1 (some centres not stated)	-1%	-14	?	0	-6%	-33%
Cc1ccc(S(=O)(=O)NCC(=O)NC2CCCC2)cc1	i	-1	0%	0	-9%	6%
O=c1oc2cc(O)ccc2cc1-c1nnc(Nc2ccccc2F)s1	-38%	39*	26%	187*	nt	151%
COc1cc(S(=O)(=O)N2CCCCCC2)c(OC)cc1Br	-26%	-2	4.5µM*	-1	2%	10%
COc1cc(CN2CCC(C(=O)NC(c3ccc(F)cc3)c3ccc4ccccc4n3)CC2)cc(OC)c1 (configuration not stated)	i	nt	2.8µM*	nt	0%	-11%
CCN(CC)c1ccc(/C=N/Nc2nc(C)cc(C)n2)cc1	i	-1	11µM*	-1	10%	?
COc1cc(C(=O)NCCNC(=O)c2cnccn2)cc(OC)c1OC	i	5	5%	0	9%	?
CCCCNC(=S)NNC(=O)CCn1cc(C)cn1	i	2	7.9µM*	0	-1%	?
CCSc1ncc(Cl)c(C(=O)N(Cc2ccccc2)Cc2ccco2)n1	-71%	1	10µM*	-1	nt	0%
COc1ccccc1N1CC(C(=O)OCC(=O)c2c(N)n(C)c(=O)n(C)c2=O)CC1=O (configuration not stated)	-20%	nt	10%	nt	1%	-2%
O=C(O)CCCC(=O)N1CCc2cc(S(=O)(=O)NCc3ccccc3)ccc21	-13%	-4	-1%	-1	-7%	6%
COc1ccc(N2CCN(C(=O)c3cc(-c4ccc(F)cc4)[nH]c3C)CC2)cc1	-30%	3	10µM*	1	7%	-8%
CCOC(=O)C1CCCN(C(=O)c2nn(-c3ccc(OC)cc3)c(=O)c3c2c2ccccc2n3C)C1 (configuration not stated)	-29%	-5	34%	0	nt	-2%
Cc1ccccc1C(=O)Nc1ccnn1C1CCN(Cc2c(C)n(C)c3ccccc23)CC1	i	10	11µM*	0	13%	-21%
CCCN(C(=O)CCc1nc(-c2ccc(C)cc2)no1)c1ccc(OCC)cc1	i	18	11µM*	2	nt	5%
COc1ccc2c3c(cccc13)C(=O)CC2	i	8	78%	122*	9%	85%
Cc1cccc(N2CCN(C(=O)CCn3c(=O)[nH]c4ccsc4c3=O)CC2C)c1 (configuration not stated)	-15%	32*	-27%	-2	1%	-13%
CN(C)/N=C1\CCS(=O)(=O)c2sccc21	i	8	15%	-1	-4%	1%
COc1cc(C)cc2oc(=O)c(CC(=O)N3CCN(C(=O)C4COc5ccccc5O4)CC3)c(C)c12 (configuration not stated)	-16%	-1	10µM*	-1	-6%	-16%
CCOc1cc(C(=O)Nc2cc(C)ccc2C)ccc1OCC(=O)N1CCCCC1	-2%	0	?	0	0%	-5%
SMILES	PTHR1 ag	TRHR PAM	GLP1R inv ag	TRHR agonist	GLP-1R agonist	GLP1R cytotox
COc1ccc(S(=O)(=O)N2CCC3CC2c2cc(-c4ccc5c(c4)OCO5)ccc23)cc1 (configuration not stated)	-24%	nt	14%	nt	3%	3%
C=CCNC(=O)c1cn(CC)c2cc(N3CCN(C(=O)c4ccco4)CC3)c(F)cc2c1=O	-19%	-2	-27%	0	-3%	-12%
Cc1ccccc1CNC(=O)CCSCc1cnn(-c2ccccc2)c1-n1cccc1	-27%	2	10µM*	0	nt	-4%
CCCC[C@@H](CN[C@H](C)CNC)NCC1CCC(C(C)(C)C)CC1 (some centres not stated)	i	-2	11µM*	3	-2%	?
CCN(C(=O)c1ccc(=O)[nH]c1)c1c(N)n(Cc2ccccc2)c(=O)[nH]c1=O	-17%	-2	13%	0	-4%	4%
CCCN1CCN(CCCNC(=S)Nc2ccc3nc(N4CCN(CC)CC4)cc(C)c3c2)CC1	?	5	?	-1	4%	?
CC(=O)Nc1ccc2nc(CN3CCN(Cc4ccc(F)cc4)C(CCO)C3)ccc2c1 (configuration not stated)	12%	36*	5%	0	9%	-10%
Cc1cccc(-c2cccc(NC(=O)C3CCCN(C(=O)c4csc(C)n4)C3)c2)c1 (configuration not stated)	-50%	-6	5µM*	0	7%	-16%
COc1ccc(-c2cc3c(=O)n(CC(=O)NCCCN4CCC(Cc5ccccc5)CC4)ncn3n2)cc1	-53%	8	2.2µM*	2	0%	-1%
CC(C)(C)C1(O)CC(C(F)(F)F)=NN1C(=O)Cc1ccc([N+](=O)[O-])cc1 (configuration not stated)	-1%	-5	10µM*	1	18%	20%
Cc1ccc(NC(=O)CN(c2ccc(C)cc2)S(=O)(=O)c2cccc3nonc23)cc1	i	5	?	0	-4%	6%
O=C(NC1CCCCCCC1)c1cc(-c2ccccn2)nc2ccccc12	-9%	-11	0%	0	4%	11%
